According to PubChem BioAssay AID1058 (Emory University Molecular Libraries Screening Center, 2008):
Potency and affinity values are given separately. Activity calls are given as the source filed them.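 How the source made its calls: active means fitted IC50 of 30 µM or less, with percent of control binding at that IC50 of 60 or less; inactive means the rest.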

Molecular target: Mothers against decapentaplegic homolog 3 (Homo sapiens) (UniProt P84022)
Assay: Smad3 binding inhibitors, lysate ELISA, dose response, cell lysate, secondary confirmation, chemiluminescent ELISA, HEK293 lysate (AID 1058)

Sequence of Mothers against decapentaplegic homolog 3 (Homo sapiens) (P84022 whole entry, looked up): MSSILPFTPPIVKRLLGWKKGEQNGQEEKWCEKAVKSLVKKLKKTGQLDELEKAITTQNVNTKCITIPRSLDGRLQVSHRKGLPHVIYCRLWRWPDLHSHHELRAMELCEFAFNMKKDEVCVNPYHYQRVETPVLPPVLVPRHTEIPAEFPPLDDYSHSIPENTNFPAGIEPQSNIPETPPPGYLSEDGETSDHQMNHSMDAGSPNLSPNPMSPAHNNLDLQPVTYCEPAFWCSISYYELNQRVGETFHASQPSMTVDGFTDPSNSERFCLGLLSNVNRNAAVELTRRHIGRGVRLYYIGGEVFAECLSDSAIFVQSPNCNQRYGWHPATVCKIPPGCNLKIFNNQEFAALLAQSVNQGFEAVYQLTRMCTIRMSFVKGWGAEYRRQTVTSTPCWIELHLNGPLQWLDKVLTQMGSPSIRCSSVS

## Oc1cc2c(cc1C(c1ccc(F)cc1)N1CCOCC1)OCO2 (stereo unspecified)
  outcome: inactive
